Reference: PubChem BioAssay (EPA / NIEHS)
Calls of active or inactive are those of the source. Rule for the calls: active = hit-call score of the fitted dose curve at least 0.9, where 1 is the maximum; inactive = score below 0.9.

Assays:
[1] = ATG_E_Box_CIS: Attagene CIS-FACTORIAL HepG2 Assay for human Enhancer Box (E-box) (AID 2282936); conditions: HepG2 E-box cis-reporter transcription, actives raise or lower the signal
Summary of the method: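 In this cell-based setup, HepG2 cells bearing transfected promoter-driven reporter units were exposed to chemicals for 24 h; reporter transcripts were amplified, 6-FAM-labelled, cut with HpaI and sized by capillary electrophoresis.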

[2] = ATG_M_61_CIS: Attagene CIS-FACTORIAL HepG2 Assay for M61 Transcription Factor (Internal Marker) (AID 2282937); conditions: HepG2 Attagene CIS-FACTORIAL M61 internal marker reporter; actives raise or lower the signal
Summary of the method: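 Human liver HepG2, transient MRTU transfection (cis promoter elements), 24 h compound. Total RNA → oligo(dT) RT → PCR → FAM label → HpaI → CE. Internal background marker; bidirectional fitting, DMSO = baseline.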

[3] = ATG_EGR_CIS: Attagene CIS-FACTORIAL HepG2 Assay for human Early Growth Response 1 (EGR1) (AID 2282938); conditions: HepG2 Attagene CIS-FACTORIAL EGR reporter mRNA; actives raise or lower the signal
Summary of the method: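 Transient transfection of human HepG2 with multiple cis-regulated reporter units, chemical exposure 24 h, total RNA isolated. Reverse transcription, PCR, fluorescent labelling and capillary electrophoresis quantify reporter transcripts; activity fitted bidirectionally against DMSO.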

[4] = ATG_M_19_CIS: Attagene CIS-FACTORIAL HepG2 Assay for M19 Transcription Factor (Internal Marker) (AID 2282939); conditions: HepG2 Attagene CIS-FACTORIAL M19 internal marker reporter; actives raise or lower the signal
Summary of the method: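 Chemical-treated HepG2 (24 h) with MRTU constructs; reporter transcripts detected by fluorescent RT-PCR fragment analysis on capillary electrophoresis. Internal background marker, DMSO as baseline.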

[5] = ATG_Ets_CIS: Attagene CIS-FACTORIAL HepG2 Assay for human Erythroblast Transformation Specific (ETS) (AID 2282941); conditions: HepG2 ETS cis-reporter transcription, actives raise or lower the signal
Summary of the method: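 Cis-regulated reporter mRNA induction in HepG2 (transient transfection), 24 h exposure, RT-PCR plus capillary electrophoresis detection; DMSO serves as negative control and baseline.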

[6] = molecular target: Hepatocyte nuclear factor 3-beta (Homo sapiens) (UniProt Q9Y261); test: ATG_FoxA2_CIS: Attagene CIS-FACTORIAL HepG2 Assay for human Forkhead box A2 (FOXA2) (AID 2282942); conditions: HepG2 cis-reporter transcription factor activity, 24 h; actives raise or lower the signal
Summary of the method: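 Transient MRTU transfection of HepG2 liver cells; 24 h treatment; total RNA → oligo(dT) RT → PCR → FAM primer extension → HpaI cut → CE. Bidirectional fit vs DMSO.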

[7] = ATG_FoxO_CIS: Attagene CIS-FACTORIAL HepG2 Assay for human Forkhead box O (FoxO) (AID 2282943); conditions: HepG2 Attagene cis-reporter, FoxO element, mRNA; actives raise or lower the signal
Summary of the method: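 HepG2 cells transiently transfected with cis-element-driven reporter units report endogenous FoxO activity. After 24 h chemical exposure, reporter mRNA quantified by RT-PCR, fluorescent labeling, HpaI digestion and capillary electrophoresis; bidirectional fit versus DMSO.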

[8] = ATG_GATA_CIS: Attagene CIS-FACTORIAL HepG2 Assay for human GATA Binding Protein (AID 2282944); conditions: HepG2 GATA cis-element reporter, Attagene multiplex mRNA; actives raise or lower the signal
Summary of the method: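 Transfected cis-reporter HepG2 cells were treated with chemicals for 24 hours. Total RNA was then converted to cDNA, amplified with reporter-specific primers and analysed by fluorescent capillary electrophoresis, using DMSO-treated wells as baseline.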

[9] = ATG_GLI_CIS: Attagene CIS-FACTORIAL HepG2 Assay for human Zinc Finger Protein GLI1 (AID 2282945); conditions: HepG2, Attagene cis-factorial reporter mRNA, GLI element; actives raise or lower the signal
Summary of the method: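 Transiently transfected HepG2 cells report endogenous transcription factor activity via cis-element-driven reporter units. After 24 h compound exposure, reporter mRNA was measured by RT-PCR with capillary electrophoresis; bidirectional fitting against DMSO baseline.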

[10] = molecular target: Bile acid receptor (Homo sapiens) (UniProt Q96RI1); test: ATG_IR1_CIS: Attagene CIS-FACTORIAL HepG2 Assay for human Nuclear Receptor Subfamily 1 Group H Member 4 (NR1H4), IR1 submotif (AID 2282946); conditions: IR1 reporter transcription, actives raise or lower the signal
Summary of the method: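 Fluorescence of capillary-separated, HpaI-digested RT-PCR reporter products gave IR1-element mRNA induction in HepG2 cells 24 h after dosing. Endogenous transcription factors drove the cis-regulated reporters; activity was fitted bidirectionally against DMSO.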

[11] = ATG_GRE_CIS: Attagene CIS-FACTORIAL HepG2 Assay for human Glucocorticoid Response Elements (GRE) (AID 2282947); conditions: HepG2 GRE cis-reporter, Attagene multiplex mRNA; actives raise or lower the signal
Summary of the method: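 Fluorescence intensity of reporter-specific cDNA fragments, separated by capillary electrophoresis, provides the signal. Constructs carry cis-regulating promoters in transiently transfected HepG2 liver cells; 24 h incubation; fitting is bidirectional against DMSO.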

[12] = ATG_ISRE_CIS: Attagene CIS-FACTORIAL HepG2 Assay for human Interferon Regulatory Factor 1 (IRF1) binding to an Interferon-Stimulated Response Element (ISRE) (AID 2282948); conditions: HepG2 ISRE cis-reporter (Attagene), mRNA transcription readout; actives raise or lower the signal
Summary of the method: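 Multiplexed mRNA reporter readout in human liver HepG2 cells: cis-element-driven reporters transfected, compound added for 24 h, transcripts amplified, fluorescently labelled and sized by capillary electrophoresis; curve fitting bidirectional against DMSO.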

[13] = ATG_M_32_CIS: Attagene CIS-FACTORIAL HepG2 Assay for M32 Transcription Factor (Internal Marker) (AID 2282949); conditions: HepG2 Attagene cis-factorial M32 reporter, mRNA; actives raise or lower the signal;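 note: background control marker of the multiplexed CIS panel rather than a real target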
Summary of the method: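 HepG2 transfectants (cis-regulated reporter transcription units) dosed 24 h. Reporter mRNA by RT-PCR plus CE, analysed as gain or loss relative to DMSO.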

[14] = ATG_M_06_CIS: Attagene CIS-FACTORIAL HepG2 Assay for M06 Transcription Factor (Internal Marker) (AID 2282950); conditions: HepG2 Attagene CIS-FACTORIAL M06 internal marker reporter; actives raise or lower the signal
Summary of the method: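 Cells (HepG2, transiently carrying cis-driven reporter units) receive chemical for 24 h before RNA isolation. Reporter cDNA is PCR-amplified, FAM-labelled by primer extension, HpaI-digested and sized on a capillary analyser.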

[15] = molecular target: Hypoxia-inducible factor 1-alpha (Homo sapiens) (UniProt Q16665); test: ATG_HIF1a_CIS: Attagene CIS-FACTORIAL HepG2 Assay for human Hypoxia Inducible Factor 1 (HIF1A) (AID 2282951); conditions: HepG2 Attagene cis-factorial HIF1a reporter transcription; actives raise or lower the signal
Summary of the method: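 Transient MRTU transfection of human HepG2 liver cells, 24 h compound treatment, then total RNA isolation, oligo(dT) reverse transcription, PCR amplification, fluorescent labelling and capillary electrophoresis of reporter fragments. Gain or loss relative to DMSO.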

[16] = molecular target: Hepatocyte nuclear factor 6 (Homo sapiens) (UniProt Q9UBC0); test: ATG_HNF6_CIS: Attagene CIS-FACTORIAL HepG2 Assay for human Hepatocyte Nuclear Factor 6 (HNF6) (AID 2282952); conditions: HepG2 Attagene cis-factorial HNF6 reporter transcription; actives raise or lower the signal
Summary of the method: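 Activity values derive from bidirectional fitting against DMSO of reporter mRNA levels, measured by capillary electrophoresis of labelled RT-PCR products from HepG2 cells exposed 24 h.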

[17] = molecular target: Heat shock factor protein 1 (Homo sapiens) (UniProt Q00613); test: ATG_HSE_CIS: Attagene CIS-FACTORIAL HepG2 Assay for human Heat Shock Transcription Factor 1 (HSE) (AID 2282953); conditions: HepG2 HSE cis-reporter, Attagene RNA transcription; actives raise or lower the signal
Summary of the method: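 Liver-derived HepG2 cells carry transiently introduced multiple reporter units governed by cis promoters. Reporter RNA measured 24 h post-dose through reverse transcription, PCR amplification, fluorescent labelling and capillary electrophoresis, normalised to DMSO.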

[18] = ATG_MRE_CIS: Attagene CIS-FACTORIAL HepG2 Assay for human Metal Responsive Element (MRE) (AID 2282954); conditions: HepG2 MRE cis-reporter transcription, Attagene multiplex; actives raise or lower the signal
Summary of the method: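 Measured here is mRNA induction from an MRE cis-element reporter in HepG2 after 24 h, quantified by fluorescence of labelled RT-PCR products on capillary electrophoresis; gain- and loss-of-signal fits use DMSO as baseline.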

[19] = ATG_PBREM_CIS: Attagene CIS-FACTORIAL HepG2 Assay for human Phenobarbital-responsive Enhancer Module (PBREM) (AID 2282955); conditions: HepG2 PBREM cis-reporter, Attagene multiplexed transcription; actives raise or lower the signal
Summary of the method: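 Endogenous transcription factors in human liver HepG2 cells drive a PBREM cis-element reporter, whose transcript level after 24 h treatment is quantified by RT-PCR with capillary electrophoresis; activity fitted in both directions against DMSO.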

[20] = ATG_ERE_CIS: Attagene CIS-FACTORIAL HepG2 Assay for Estrogen Response Element (ERE) (AID 2282940); conditions: HepG2 ERE cis-reporter, Attagene RNA transcript; actives raise or lower the signal
Summary of the method: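 Human liver cells (HepG2) bearing transiently transfected, promoter-regulated reporter units were exposed 24 h. Reporter mRNA induction was detected by capillary electrophoresis of labelled RT-PCR products and fitted bidirectionally to DMSO.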

Measured: AC50

Hepatocyte nuclear factor 3-beta (Homo sapiens), sequence (Q9Y261 whole entry, looked up): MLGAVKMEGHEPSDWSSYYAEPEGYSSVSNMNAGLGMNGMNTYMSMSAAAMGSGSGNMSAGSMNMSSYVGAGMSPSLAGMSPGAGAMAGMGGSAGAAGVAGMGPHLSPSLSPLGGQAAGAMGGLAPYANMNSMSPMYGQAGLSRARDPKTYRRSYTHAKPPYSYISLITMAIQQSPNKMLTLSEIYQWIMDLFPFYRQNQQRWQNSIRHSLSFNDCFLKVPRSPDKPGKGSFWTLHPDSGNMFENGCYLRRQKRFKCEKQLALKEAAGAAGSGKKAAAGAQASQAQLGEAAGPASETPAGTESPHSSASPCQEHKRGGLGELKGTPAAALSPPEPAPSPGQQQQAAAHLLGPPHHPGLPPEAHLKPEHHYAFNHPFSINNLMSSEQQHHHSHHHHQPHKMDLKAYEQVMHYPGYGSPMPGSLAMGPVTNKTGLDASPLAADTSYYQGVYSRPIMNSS
Hepatocyte nuclear factor 6 (Homo sapiens), sequence (Q9UBC0 whole entry, looked up): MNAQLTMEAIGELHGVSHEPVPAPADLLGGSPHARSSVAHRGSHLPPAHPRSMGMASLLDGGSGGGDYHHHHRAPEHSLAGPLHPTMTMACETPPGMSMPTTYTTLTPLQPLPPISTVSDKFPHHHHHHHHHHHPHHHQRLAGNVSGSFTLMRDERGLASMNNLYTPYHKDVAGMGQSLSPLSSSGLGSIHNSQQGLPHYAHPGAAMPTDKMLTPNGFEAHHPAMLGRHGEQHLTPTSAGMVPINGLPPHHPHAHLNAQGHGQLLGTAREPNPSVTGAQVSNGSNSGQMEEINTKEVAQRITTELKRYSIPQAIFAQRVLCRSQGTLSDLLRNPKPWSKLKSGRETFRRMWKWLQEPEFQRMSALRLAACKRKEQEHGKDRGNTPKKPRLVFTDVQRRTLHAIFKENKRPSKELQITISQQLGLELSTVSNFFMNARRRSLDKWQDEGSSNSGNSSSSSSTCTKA
Heat shock factor protein 1 (Homo sapiens), sequence (Q00613 whole entry, looked up): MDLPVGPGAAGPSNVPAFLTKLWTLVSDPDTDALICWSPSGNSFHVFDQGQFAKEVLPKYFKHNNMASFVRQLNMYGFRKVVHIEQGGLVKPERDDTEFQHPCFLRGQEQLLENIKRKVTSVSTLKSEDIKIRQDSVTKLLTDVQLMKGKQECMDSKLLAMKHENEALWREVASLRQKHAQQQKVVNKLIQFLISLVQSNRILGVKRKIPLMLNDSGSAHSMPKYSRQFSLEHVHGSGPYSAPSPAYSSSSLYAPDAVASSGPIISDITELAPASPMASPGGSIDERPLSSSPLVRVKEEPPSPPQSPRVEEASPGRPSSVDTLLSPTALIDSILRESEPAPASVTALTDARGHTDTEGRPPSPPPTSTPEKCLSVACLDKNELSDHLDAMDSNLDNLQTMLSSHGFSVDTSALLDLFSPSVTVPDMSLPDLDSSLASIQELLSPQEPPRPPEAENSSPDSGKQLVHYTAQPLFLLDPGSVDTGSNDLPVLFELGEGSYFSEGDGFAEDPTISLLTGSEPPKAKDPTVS
Bile acid receptor (Homo sapiens), sequence (Q96RI1 whole entry, looked up): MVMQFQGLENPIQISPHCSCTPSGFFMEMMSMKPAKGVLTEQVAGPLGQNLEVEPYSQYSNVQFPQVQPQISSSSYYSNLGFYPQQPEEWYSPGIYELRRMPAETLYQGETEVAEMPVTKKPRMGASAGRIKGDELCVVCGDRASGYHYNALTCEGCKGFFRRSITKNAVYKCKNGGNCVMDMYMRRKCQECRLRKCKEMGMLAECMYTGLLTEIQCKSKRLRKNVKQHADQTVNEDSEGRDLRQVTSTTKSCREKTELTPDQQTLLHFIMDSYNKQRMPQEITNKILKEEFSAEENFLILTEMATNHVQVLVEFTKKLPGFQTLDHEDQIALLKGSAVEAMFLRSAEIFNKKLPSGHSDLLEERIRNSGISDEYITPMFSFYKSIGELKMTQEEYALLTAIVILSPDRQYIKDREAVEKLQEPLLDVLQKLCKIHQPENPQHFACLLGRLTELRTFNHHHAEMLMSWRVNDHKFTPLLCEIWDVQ
Hypoxia-inducible factor 1-alpha (Homo sapiens), sequence (Q16665 whole entry, looked up, the tested form may be a part): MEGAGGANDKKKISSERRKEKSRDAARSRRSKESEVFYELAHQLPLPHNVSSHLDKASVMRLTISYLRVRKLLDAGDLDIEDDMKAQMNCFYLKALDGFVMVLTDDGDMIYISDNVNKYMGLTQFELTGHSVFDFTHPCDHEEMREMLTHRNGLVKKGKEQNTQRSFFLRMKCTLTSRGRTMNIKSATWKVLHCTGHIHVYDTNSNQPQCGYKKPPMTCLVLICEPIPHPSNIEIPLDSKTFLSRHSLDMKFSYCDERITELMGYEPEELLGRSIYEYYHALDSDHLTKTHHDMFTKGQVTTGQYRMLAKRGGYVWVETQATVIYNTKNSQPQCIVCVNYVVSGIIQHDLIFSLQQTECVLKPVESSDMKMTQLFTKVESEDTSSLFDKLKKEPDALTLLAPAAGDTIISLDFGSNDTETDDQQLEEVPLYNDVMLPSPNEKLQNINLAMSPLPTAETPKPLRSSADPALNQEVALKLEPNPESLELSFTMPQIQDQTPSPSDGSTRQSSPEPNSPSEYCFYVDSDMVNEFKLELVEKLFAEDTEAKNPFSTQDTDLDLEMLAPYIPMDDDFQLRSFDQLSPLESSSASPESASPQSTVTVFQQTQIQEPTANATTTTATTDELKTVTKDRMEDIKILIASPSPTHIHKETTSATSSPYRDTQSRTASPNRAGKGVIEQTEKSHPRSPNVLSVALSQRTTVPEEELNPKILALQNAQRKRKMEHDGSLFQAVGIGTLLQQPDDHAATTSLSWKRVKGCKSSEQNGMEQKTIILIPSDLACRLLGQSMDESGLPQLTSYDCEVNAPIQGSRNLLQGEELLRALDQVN

C=CC(=O)OCCC#N
active: [3] 82.6 µM | [5] 35.9 µM | [7] 100 µM | [9] 145 µM | [10] 58.1 µM | [11] 64.2 µM | [12] 70 µM | [15] 56.6 µM | [17] 170 µM | [18] 86.2 µM
inactive: [1] | [2] | [4] | [6] | [8] | [13] | [14] | [16]

Cc1cc(=O)oc2cc(N(C)C)ccc12
active: [19] 100 µM
not listed: [20]
inactive: all other assays above

CS(C)=O
not listed: [19] | [20]
inactive: all other assays above

CCCCC(CC)COC(=O)c1ccc(O)cc1 (stereo not drawn)
not listed: [19] | [20]
inactive: all other assays above

O=C(O)CNc1ccccc1
active: [13] 165 µM
not listed: [19] | [20]
inactive: all other assays above

OC[C@H]1O[C@@H](Oc2ccc(O)cc2)[C@H](O)[C@@H](O)[C@@H]1O
not listed: [10] | [11] | [19]
inactive: all other assays above

CC(C)(CO)[C@@H](O)C(=O)NCCC(=O)O
not listed: [10] | [11] | [15] | [16]
inactive: all other assays above

O=CN1CCOCC1
active: [15] 51.7 µM
not listed: [10] | [11] | [16] | [19]
inactive: all other assays above

CN(c1nccc(=O)[nH]1)C1CCN(c2nc3ccccc3n2Cc2ccc(F)cc2)CC1
active: [18] 26.7 µM
not listed: [10] | [11] | [13] | [19]
inactive: all other assays above

CC(C)CCCCCCc1ccc(OCCOCCO)cc1
not listed: [10] | [11] | [16]
inactive: all other assays above

CC1(C)C(=O)N(Cl)C(=O)N1Br
not listed: [19] | [20]
inactive: all other assays above

[Cl][Au]([Cl])[Cl]
not listed: [19] | [20]
inactive: all other assays above

CCC(=O)OCCOc1ccccc1
not listed: [10] | [11] | [19]
inactive: all other assays above

O=C(O)c1ccc(O)cc1
not listed: [20]
inactive: all other assays above

COC(C)(C)CC(C)=O
not listed: [20]
inactive: all other assays above

CCCCCC(C=O)=Cc1ccccc1
active: [12] 160 µM | [17] 173 µM
not listed: [20]
inactive: all other assays above
